Compound activity deposited in PubChem BioAssay by National Center for Advancing Translational Sciences (NCATS).
KinaseGlo FLuc = blocks Kinase-Glo luciferase, a counter-screen artifact; Q27757; Potency, µM (top dose mostly 38.3 µM), hits mostly inhibitors; Kinase-Glo luciferase, ATP luminescence, 8 min; 0.28% of 200,000 active; also: nearly all actives have a fitted effect of over 60% in size
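Compounds were added to a substrate mix at pH 7.2 (50 mM imidazole, 10 uM ATP, within the enzyme's linear range), followed by Kinase-Glo detection reagent; luminescence was measured after 8 minutes at ambient temperature.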
Rab9 prom act = activators of Rab9 promoter | Huh7 Rab9 promoter-luciferase reporter, luminescence, 24 h | Potency, µM (titrated, usually from 9.22 µM), hits mostly activators | 2.8% of 320,000 active; also: nearly all actives have a fitted effect of over 60% in size
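Using Huh7 cells stably transfected with Rab9 promoter–luciferase, compounds were incubated 24 h at 37 °C, 5% CO2; luciferase luminescence was read 10 min after reagent addition.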
ELG1 genotox = inducers of genotoxicity in HEK293T ELG1-luciferase cells; HEK293T ELG1-luciferase reporter, luminescence, 16 h; Potency, µM (top dose mostly 46 µM), usual class: activators; 1.3% of 330,000 active; AID 504466; also: nearly all actives have a fitted effect of over 60% in size
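Reporter readout depends on ELG1 protein level, which increases with genetic stress. After 16 hr compound exposure at 37 °C, luciferase activity was quantified using ONE-Glo.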
SMN2 splice enh = enhancers of SMN2 splice variant expression; HEK293 SMN2-luciferase splicing reporter, luminescence, 30-36 h; Potency, µM (series often up to 46.1 µM), most hits filed as activators; 2.8% of 210,000 active; also: nearly all actives have a fitted effect of over 55% in size
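qHTS luciferase splicing reporter: luminescence rises when SMN2 exon 7 is included in transfected HEK293 cells. Compound exposure lasted 30-36 h at 37C, with 4.5 mM final sodium butyrate as control, followed by a ONE-Glo read.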
FLuc modulator = counter-screen for miR-21 project: firefly luciferase inhibitors or activators | P08659 | purified FLuc, Km substrates, luminescence inhibition | Potency, µM (doses to about 57.5 µM), usual class: inhibitors | 6.9% of 360,000 active; also: nearly all actives have a fitted effect of over 55% in size
Target sequence (P08659 whole entry, looked up): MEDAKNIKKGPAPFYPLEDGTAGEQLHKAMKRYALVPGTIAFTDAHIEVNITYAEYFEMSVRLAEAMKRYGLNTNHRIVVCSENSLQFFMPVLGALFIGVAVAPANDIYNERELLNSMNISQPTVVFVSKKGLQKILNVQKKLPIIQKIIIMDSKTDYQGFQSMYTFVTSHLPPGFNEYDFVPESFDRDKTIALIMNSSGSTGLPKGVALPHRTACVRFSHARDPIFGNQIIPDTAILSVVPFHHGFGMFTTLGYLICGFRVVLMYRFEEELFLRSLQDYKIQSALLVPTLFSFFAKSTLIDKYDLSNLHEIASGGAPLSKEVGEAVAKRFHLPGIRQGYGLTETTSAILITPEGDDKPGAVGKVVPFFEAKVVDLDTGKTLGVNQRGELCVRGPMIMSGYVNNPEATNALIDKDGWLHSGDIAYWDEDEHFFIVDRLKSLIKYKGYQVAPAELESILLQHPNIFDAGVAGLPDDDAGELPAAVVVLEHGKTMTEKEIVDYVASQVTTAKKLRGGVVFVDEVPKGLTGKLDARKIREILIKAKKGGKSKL
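Purified P. pyralis luciferase, 10 nM final, with Km-level 10 uM D-luciferin and 10 uM ATP in 50 mM Tris acetate pH 7.5, 10 mM Mg acetate, 0.01% Tween-20, 0.05% BSA; 6-point qHTS titration about 60 µM downward; luminescence read.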
NPC1 promoter act = activators of NPC1 promoter | Huh7 NPC1 promoter luciferase reporter, 24 h | Potency, µM (titrated, usually from 9.22 µM), usual class: activators | 2.4% of 320,000 active | AID 485313; also: nearly all actives have a fitted effect of over 60% in size
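Luminescence read-out of NPC1 promoter-driven luciferase in stably transfected Huh7 cells; compounds delivered in DMSO and left 24 h at 37C, 5% CO2, qHTS titration format.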
Of the large screens only hits and unclear results are named; the others gave an inactive call. The list is not random: actives were taken first. Their share in the collection is about 7.4%. Calls follow the shape of the dose curve; as a rule, active = well fitted curve in the direction sought with a large enough effect; inconclusive = small, poorly fitted or top-dose-only effect, or another doubt; inactive = no such curve, though single readings can be large; an effect the other way counts as inactive or inconclusive.

O=C(N/N=C\c1ccc(F)cc1)c1csnn1	ELG1 genotox inconclusive, FLuc modulator 24µM
COc1cccc(CNCCSc2nnnn2C)c1OCc1ccc(Cl)cc1	none (no result: KinaseGlo FLuc, Rab9 prom act, ELG1 genotox, NPC1 promoter act)
N=C1S/C(=C\c2cccc3ccccc23)C(=O)N1c1ccc(F)cc1	none
CCN1C(=O)c2cccc3c(NC(=O)c4ccc(S(=O)(=O)N5CCOCC5)cc4)ccc1c23	ELG1 genotox inconclusive, SMN2 splice enh inconclusive
CC(=O)N[C@@H]1CONC1=O	none (no result: Rab9 prom act, ELG1 genotox, FLuc modulator, NPC1 promoter act)
O=C(/C=C/c1ccco1)Nc1cccnc1	Rab9 prom act inconclusive, ELG1 genotox inconclusive, SMN2 splice enh inconclusive, FLuc modulator 19µM, NPC1 promoter act inconclusive
CC(=O)c1sc(NC(=O)c2ccccc2)nc1-c1ccccc1	Rab9 prom act 1µM, ELG1 genotox inconclusive, SMN2 splice enh 12.6µM, FLuc modulator 9.53µM, NPC1 promoter act 2µM
COc1cc(NC(=O)Cn2c(-c3ccccc3)cc(C(C)=O)c2C)cc(OC)c1	none (no result: KinaseGlo FLuc, Rab9 prom act, ELG1 genotox, SMN2 splice enh, NPC1 promoter act)
Oc1ccccc1-c1nc2cnccn2c1Nc1ccc2c(c1)OCCO2	FLuc modulator inconclusive
CNC(=S)Nc1cccc2[nH]ncc12	none
CCOc1cc(/C=N/Nc2nnc(C)n2N)ccc1O	none (no result: KinaseGlo FLuc, SMN2 splice enh)
Cc1ccc(-n2ncc3c(N4CCN(C)CC4)ncnc32)cc1	FLuc modulator 3µM (no result: KinaseGlo FLuc, Rab9 prom act, ELG1 genotox, SMN2 splice enh, NPC1 promoter act)
Cc1nnc(C)n1/N=C/c1ccc2c(c1)OCCO2	ELG1 genotox inconclusive
CN(C)S(=O)(=O)c1ccc(C(=O)Nc2ccccc2C(=O)O)cc1	FLuc modulator 12µM
O=C(Nc1cccc2cccnc12)c1ccc(F)cc1	FLuc modulator 15µM (no result: KinaseGlo FLuc, Rab9 prom act, ELG1 genotox, SMN2 splice enh, NPC1 promoter act)
O=C(CN1C(=O)c2ccccc2C1=O)Nc1ccc(-c2nc3ccccc3o2)cc1	none
CCCOc1ccc(NC(=O)C2CC(=O)N/C(=N/N=C(C)/C=C/c3ccc(N(C)C)cc3)S2)cc1 (stereo not drawn)	Rab9 prom act inconclusive, SMN2 splice enh 13µM, FLuc modulator 2.4µM, NPC1 promoter act inconclusive
C(=N\N(c1ccccc1)c1ccccc1)/c1ccc2c(c1)OCO2	none
COc1ccc(OC)c(CCNC(=O)CCCC(=O)n2ncc3cc(C)ccc32)c1	none (no result: KinaseGlo FLuc, SMN2 splice enh)
COC(=O)c1sc(NC(=O)c2ccncc2)nc1C	FLuc modulator 23.9µM (no result: KinaseGlo FLuc, SMN2 splice enh)
Cc1ccc(C(=O)COC(=O)c2n[nH]c(=O)c3ccccc23)cc1	FLuc modulator 6µM
COC(=O)[C@]1(Cc2ccccc2)N[C@H](c2ccc(-c3ccc4c(c3)OCO4)cc2)[C@@H]2C(=O)N(C)C(=O)[C@@H]21	FLuc modulator inconclusive (no result: KinaseGlo FLuc, SMN2 splice enh)
Cc1ccccc1C(=O)Nc1ccc(N(C)C)c2ccccc12	FLuc modulator inconclusive (no result: KinaseGlo FLuc, SMN2 splice enh)
Clc1ccc(-c2nc3cnccn3c2Nc2ccc3c(c2)OCO3)cc1	FLuc modulator inconclusive
COC(=O)C1=C(O)/C(=C\c2cc(C)n(-c3ccccc3F)c2C)N=C1C	ELG1 genotox inconclusive, FLuc modulator 0.85µM
Cc1ccc(NC(=O)c2cc(-c3ccc(F)cc3)on2)cc1C	none
Oc1ccc2ccccc2c1/C=N/c1nccs1	none
Cn1c(CNc2ccc(F)cc2)nc2ccccc21	Rab9 prom act 2.2µM, ELG1 genotox 16µM, FLuc modulator 9.5µM, NPC1 promoter act 2.2µM (no result: KinaseGlo FLuc, SMN2 splice enh)
COc1ccc(-c2cc(-c3ccc(C)cc3)n[nH]2)c(O)c1	Rab9 prom act 1.26µM, ELG1 genotox inconclusive, FLuc modulator 4.78µM, NPC1 promoter act 1.26µM (no result: KinaseGlo FLuc, SMN2 splice enh)
CCc1nn2c(=O)cc(COC(=O)c3ccccc3)nc2s1	FLuc modulator 17µM (no result: KinaseGlo FLuc, Rab9 prom act, ELG1 genotox, SMN2 splice enh, NPC1 promoter act)
N/C(=N/OC(=O)c1ccccc1Cl)c1ncc([N+](=O)[O-])s1	ELG1 genotox inconclusive, FLuc modulator 4.3µM, NPC1 promoter act inconclusive (no result: KinaseGlo FLuc, SMN2 splice enh)
CCOC(=O)Cc1csc(NC(=O)COc2ccccc2OCC)n1	none
CCC(=O)N/N=C/c1ccc(OS(=O)(=O)c2ccccc2)cc1	SMN2 splice enh inconclusive
CCOC(=O)C1=C(N)OC(CCl)=C(C#N)C1c1ccsc1 (stereo not drawn)	none
